Bioassay records from PubChem BioAssay.
A selection: hits, their analogues and other compounds. The true share with any hit is near 1.2%.
RGS16-Gao HTS: RGS16-Galphao interaction regulator (human); O15492+P09471; bead-based flow cytometry RGS16-Galphao binding, fluorescence; actives lie on both sides; binding response (% of control), % at 10 µM; hit rate 0.38% among 220,000;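 also: Galphao activated by GDP with aluminum fluoride before binding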
RGS7-Gao reg: human RGS7-Galphao interaction regulation; AID 1439; P09471; hit rate 0.35% among 220,000; Multiplexed bead flow cytometry, RGS7-Galphao binding; actives lie on both sides; binding response (% of control), % at 10 µM; in the data active = binding response below about 49% or above about 150%; inconclusive = no clear call, values can overlap the other calls; inactive = in between;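 also: fluorescent Galphao held in activated GDP-AlF4 state binding bead-coupled RGS7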
RGS4-Gao reg: modulates binding of RGS4 to human Galphao. P09471. Multiplexed bead flow cytometry; actives lie on both sides. binding response (% of control), % at 10 µM. hit rate 0.33% among 220,000. AID 1415; in the data active = binding response below about 49% or above about 150%; inactive = in between;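 also: fluorescent Galphao activated with aluminum fluoride binding bead-coupled RGS4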
Avidin bead fluor: compound fluoresces at 488/530 nm on avidin beads; compound fluorescence 488/530 nm, flow cytometry; stronger effect = higher value; fluorescence (KMESF) at 10 µM; hit rate 0.38% among 220,000; in the data active = fluorescence above about 47
RGS8-Gao: modulates binding of RGS8 to human Galphao | multiplexed bead flow cytometry; actives lie on both sides | response (percent of control binding), % at 10 µM | hit rate 0.34% among 220,000; in the data active = response below about 60% or above about 140%; inactive = in between;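 also: Galphao activated as the GDP aluminium fluoride complex binding bead-coupled RGS8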
GSH bead fluor: compound fluoresces at 488/530 nm on GSH beads. GSH beads flow cytometry, compound fluorescence 488/530 nm; stronger effect = higher value. fluorescence (KMESF) at 10 µM. AID 1776. hit rate 0.25% among 190,000; in the data active = fluorescence above about 89;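 also: glutathione beads carrying GST-tagged Bcl family fusion proteins plus one bare bead set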
RGS-Gao: modulates binding between human RGS4 and Galphao; shares compounds with RGS16-Gao HTS; multiplexed bead flow cytometry, RGS–Galpha-o binding; hit rate 99% among 1,600; RGS4–Galpha-o binding response, % at 10 µM;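 also: fluorescently labeled Galpha-o bound to GDP with aluminium fluoride binding biotinylated RGS beads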
Avidin counter: counter-screen: compounds disrupting biotin binding to avidin beads. shares compounds with RGS16-Gao HTS. streptavidin beads, fluorescein-biotin binding, flow cytometry. inhibition, % at 10 µM. 1,700 tested, under 10 active. AID 1783;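 active = inhibition above 50%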;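 also: median green fluorescence of gated singlet beads compared with DMSO control wells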
RGS8-Gao confirm: RGS8-Galphao interaction regulation, single point confirmation; shares compounds with RGS16-Gao HTS; bead-based flow cytometry RGS8-Galphao binding, fluorescence; actives lie on both sides; binding response (% of control), % at 10 µM; hit rate 3% among 1,700; AID 1836; in the data active = binding response below about 72% or above about 130%; inactive = in between;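 also: Galphao activated as GDP AlF4 complex before binding bead RGS8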
RGS7-Gao single: RGS7-Galphao interaction regulation, single point confirmation; shares compounds with RGS16-Gao HTS; bead-based flow cytometry RGS7-Galphao binding; actives lie on both sides; response (percent of control binding), % at 10 µM; hit rate 7.8% among 1,700; in the data active = response below about 75% or above about 130%; inactive = in between;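 also: fluorescent Galphao activated with GDP and aluminum fluoride binding bead-coupled RGS7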
RGS16-Gao single: RGS16-Galphao interaction regulation, single point confirmation. hit rate 4% among 1,700. AID 1838. response (% of control binding), % at 10 µM. shares compounds with RGS16-Gao HTS. bead-based flow cytometry, RGS16-Galphao binding; actives lie on both sides; in the data active = response below about 74% or above about 130%; inactive = in between;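 also: Galphao activated as the GDP aluminium fluoride complex binding bead-coupled RGS16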
RGS4-Gao confirm: confirmation of regulators of human RGS4-Galphao interaction; shares compounds with RGS16-Gao HTS; RGS4-Galphao binding, multiplexed bead flow cytometry; actives lie on both sides; binding response (% of control), % at 10 µM; hit rate 4% among 1,700; AID 1840; in the data active = binding response below about 74% or above about 130%; inactive = in between
RGS19-Gao conf: RGS19-Galphao interaction regulation, single point confirmation. response (percent of control binding), % at 10 µM. shares compounds with RGS16-Gao HTS. bead-based flow cytometry RGS19-Galphao binding; actives lie on both sides. hit rate 5% among 1,700; in the data active = response below about 50% or above about 160%; inactive = in between
Target sequence (P09471 whole entry, looked up): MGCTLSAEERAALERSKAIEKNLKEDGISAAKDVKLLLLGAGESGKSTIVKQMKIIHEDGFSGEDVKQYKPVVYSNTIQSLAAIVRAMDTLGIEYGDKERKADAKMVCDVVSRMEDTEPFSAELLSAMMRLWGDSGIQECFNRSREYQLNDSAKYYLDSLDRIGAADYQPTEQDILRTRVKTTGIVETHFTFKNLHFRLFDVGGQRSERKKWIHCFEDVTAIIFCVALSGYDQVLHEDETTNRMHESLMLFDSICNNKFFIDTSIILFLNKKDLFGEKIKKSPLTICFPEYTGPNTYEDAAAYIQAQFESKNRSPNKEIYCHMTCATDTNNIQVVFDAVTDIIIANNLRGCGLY
Target sequence (P49795 whole entry, looked up): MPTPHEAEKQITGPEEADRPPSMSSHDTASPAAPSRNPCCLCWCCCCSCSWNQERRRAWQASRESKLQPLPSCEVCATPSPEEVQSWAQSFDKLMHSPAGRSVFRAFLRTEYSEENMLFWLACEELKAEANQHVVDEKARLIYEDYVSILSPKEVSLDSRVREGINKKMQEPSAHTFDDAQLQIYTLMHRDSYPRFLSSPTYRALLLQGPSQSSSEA
Hits are given with their value; . = inactive; ? = inconclusive; / = no result given; [ ] = remark or other dose. Unless noted, no rule for the calls is given here.

SMILES	RGS16-Gao HTS	RGS7-Gao reg	RGS4-Gao reg	Avidin bead fluor	RGS8-Gao	GSH bead fluor	Avidin counter	RGS8-Gao confirm	RGS7-Gao single	RGS16-Gao single	RGS4-Gao confirm	RGS19-Gao conf	others
CCOc1ccc(S(=O)(=O)N/N=C(\C)Cc2ccc(OC)cc2)cc1	.	?	.	.	.	.	/	/	/	/	/	/
COc1cccc(-n2c(C)nc3cc(C(=O)O)ccc32)c1	/	160[activator]	158[activator]	54	.	.	.	.	.	.	.	.
O=C1c2ccccc2C(=O)N1CCc1ccccn1	.	.	.	.	153[activator]	.	.	.	.	.	.	.	RGS-Gao=127
COc1cc(-c2cc(C(=O)O)c3cc4c(cc3n2)OCCO4)cc(OC)c1OC	/	/	/	/	/	.	.	.	.	.	.	.
COc1ccc(CNc2nc3ccccc3n2C)c(O)c1	.	?	.	.	.	/	/	/	/	/	/	/
O=C(CP(=O)(c1ccccc1)c1ccccc1)Nc1nc2ccc(Cl)cc2s1	.	?	.	.	.	/	/	/	/	/	/	/
COc1ccc(C(=O)C2CCN(C(=S)Nc3ccc(F)cc3)CC2)cc1	.	.	.	.	.	.	/	/	/	/	/	/
CN1CCCN(C(=O)Cc2c(Cl)cccc2Cl)c2nc3ccccc3nc21	.	.	.	.	.	.	/	/	/	/	/	/
COc1c(Cl)cc(Cl)cc1/C=C/C(=O)c1ccc(NC(=O)c2cccs2)cc1	9.2	16	25	.	22	.	.	.	.	.	.	.
Cc1cc(=O)[nH]c2c1c(C)nn2C1CCOC(C)(C)C1 (stereo not given)	.	.	.	.	.	.	/	/	/	/	/	/
CC(=O)C1=NOC(CNC(=O)c2c(-c3ccccc3Cl)noc2C)C1 (stereo not given)	.	.	.	.	.	.	/	/	/	/	/	/
CCN(CC(=O)Nc1ccc(NC(C)=O)cc1)C(=O)c1n[nH]c(=O)c2ccccc12	.	?	.	.	.	.	/	/	/	/	/	/
COC(=O)c1sccc1N/N=C/c1cccc(Oc2ccccc2)c1	.	.	.	.	.	.	/	/	/	/	/	/
Cc1ccc(-n2[nH]c(C)c(C=Nc3ccc(S(=O)(=O)Nc4nccs4)cc3)c2=O)c(C)c1	.	.	.	.	.	.	/	/	/	/	/	/
CN1CCN(c2ccc([N+](=O)[O-])cc2C(=O)c2ccc(Cl)cc2)CC1	.	.	.	.	.	.	/	/	/	/	/	/
Cc1ccc2[nH]cc(CCNC(=O)Nc3ccccc3)c2c1	/	/	/	/	/	.	.	.	.	.	.	.
OC(c1ccccc1)(c1ccccc1)C1CCN(C(=S)NCCc2ccccc2)CC1	.	.	.	.	.	.	/	/	/	/	/	/
COCCCNC(=O)c1ccccc1Oc1ccccc1	.	.	.	.	.	.	/	/	/	/	/	/
CCN(CC)CC(C)CNC(=O)CC(C(=O)N1CCc2ccccc21)n1ccnc1 (stereo not given)	.	.	.	.	.	.	/	/	/	/	/	/
CCOc1ccc(S(=O)(=O)N/N=C(\C)C2CCCCC2)cc1	14	.	.	.	.	.	.	.	.	.	.	.	RGS-Gao=101
CC(=O)N(c1ccccc1C)C1CCCC1	.	.	.	.	.	.	/	/	/	/	/	/
COc1ccc2c(c1)c(C(=O)CN1CCc3ccccc3C1)c(C)n2C	.	?	.	.	.	/	/	/	/	/	/	/
